An excerpt weighted towards active compounds, which were near 2.6% of everything screened.
Cruzain Triton: cruzain (T. cruzi) inhibition with detergent; purified cruzain, Z-FR-AMC fluorescence, 0.01% Triton; Potency, µM, hits mostly inhibitors; hit rate 0.43% among 200,000; AID 1478; further: nearly all actives have a fitted effect of over 40% in size
Target sequence (P25779 123-467 limits assumed): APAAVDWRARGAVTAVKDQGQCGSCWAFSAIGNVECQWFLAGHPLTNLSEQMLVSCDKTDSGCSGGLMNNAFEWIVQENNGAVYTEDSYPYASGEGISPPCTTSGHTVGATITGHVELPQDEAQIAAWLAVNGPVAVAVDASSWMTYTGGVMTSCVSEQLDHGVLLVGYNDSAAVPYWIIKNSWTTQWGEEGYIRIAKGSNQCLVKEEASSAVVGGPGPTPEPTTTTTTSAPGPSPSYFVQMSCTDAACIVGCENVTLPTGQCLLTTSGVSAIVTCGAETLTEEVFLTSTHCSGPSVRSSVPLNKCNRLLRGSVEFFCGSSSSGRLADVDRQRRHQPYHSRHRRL
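Purified cruzain (1.5 nM final) was preincubated with compounds for 15 min at room temperature in 100 mM sodium acetate pH 5.5, 5 mM DTT, 0.01% Triton X-100. Reaction started with 2 uM Z-FR-AMC; AMC fluorescence change over 60 s gave activity.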
Cruzain inh noDet: cruzain (T. cruzi) inhibition without detergent. P25779. purified cruzain, Z-FR-AMC fluorescence, no detergent. Potency, µM, usual class: inhibitors. hit rate 2.3% among 200,000. AID 1476; further: nearly all actives have a fitted effect of over 40% in size
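Purified cruzain at 1.5 nM, pre-incubated 15 min with compound at room temperature in 100 mM sodium acetate pH 5.5, 5 mM DTT, 0.00005% Triton X-100. Reaction started with 2 uM Z-FR-AMC; AMC fluorescence increase over 60 s gives rate.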
A number is an active result; 0 = inactive; ? = inconclusive. The call rests on the fitted dose curve; in most records, active means well fitted curve in the direction sought with a large enough effect; inconclusive means small, poorly fitted or top-dose-only effect, or another doubt; inactive means no such curve, though single readings can be large; an effect the other way counts as inactive or inconclusive.

SMILES	Cruzain Triton	Cruzain inh noDet
O=C(N/N=C/c1ccc([N+](=O)[O-])o1)c1cc(-c2cccc(Br)c2)nc2ccccc12	0	?
Cc1ccc(NC(=O)COC(=O)CNC(=O)c2ccc(Br)cc2)c(C)c1	14.1µM	15.8µM
Cc1cccc(N2CCN(C(=O)c3c(C)oc4ncnc(N5CCCCC5)c34)CC2)c1C	0	0
O=C(CSc1ccc(Cl)cc1)Nc1ccc(N2CCN(C(=O)c3ccco3)CC2)cc1	0	0
N#Cc1ccc(CSc2nnc(NC(=O)C3CCCO3)s2)cc1 (stereo not drawn)	0	0
C=Cc1ccccc1C=C	0	0
CCS(=O)(=O)c1cccc(C(=O)Nc2ccc(-c3nc4ccccc4s3)c(O)c2)c1	0	0
Cc1ccc(Cl)cc1Nc1nc(-c2sc(NC(=O)c3ccccc3)nc2C)cs1	0	6.3µM
COC(=O)c1ccc(C(=O)Nc2cc(Cl)ccc2Cl)cc1NC(=O)c1ccc(N(C)C)cc1	0	3.2µM
COc1ccc(-c2csc(-n3ncc(-c4cccs4)c3N)n2)cc1	0	1.58µM
CCc1ccc2[nH]c3nc(SCC(=O)NNC(=O)c4ccc(C(C)(C)C)cc4)nnc3c2c1	0	4µM
CCOc1cc(C(=O)Nc2ccc3oc(-c4ccc(CC)cc4)nc3c2)cc(OCC)c1OCC	0	0
O=C(CCc1ccccc1)c1ccc2c(c1)OCCCO2	0	?
CCOC(=O)C1=c2s/c(=C\c3cccnc3)c(=O)n2C(N)=C(C(=O)OC)C1c1cccnc1 (stereo not drawn)	0	0
Cc1ccc(N=C2NC(=O)/C(=C\c3cccs3)S2)cc1C	0	25.1µM
CCOc1ccccc1NC(=O)CSc1ccc2nc(-c3ccccc3)cn2n1	0	0
O=[N+]([O-])c1ccc(/C=N\N2CCN(c3ccc(Cl)cc3)CC2)cc1	0	16µM
COc1ccc(N2C(=O)CS(=O)(=O)C23C(=O)N(Cc2c(F)cccc2Cl)c2ccccc23)cc1 (stereo not drawn)	0	7.9µM
CCCCCCC(=O)N=Nc1c(O)[nH]c2ccc([N+](=O)[O-])cc12	0	25µM
COc1ccc(-c2nc3ccccc3o2)cc1NC(=O)c1ccc(OCC(C)C)cc1	0	0
O=C(CN1C(=O)COc2ccc(S(=O)(=O)Nc3ccccc3)cc21)NCc1ccccc1Cl	0	0
O=S(=O)(c1cccc(Cl)c1)n1c(/C=C/c2ccccc2Cl)nc2ccccc21	0	7.9µM
Cn1cc(C(=O)NCCc2ccccc2)c(=O)c2cc(S(=O)(=O)N3CCCCCC3)ccc21	0	0
COc1ccc(C)cc1Nc1nc(-c2c[nH]c3ccccc23)cs1	0	15.8µM
Cc1c(C)n(Cc2ccccc2)c2ccc(C(=O)NCC(C)c3ccccc3)cc12 (stereo not drawn)	0	?
SMILES	Cruzain Triton	Cruzain inh noDet
O=C(CCC(=O)N1CCSc2ccccc21)NCc1ccccc1Cl	0	0
Cc1ccc(C)c(CNC(=O)CCn2cccn2)c1	0	0
CCN(CC)S(=O)(=O)c1ccc2c(c1)N(CC(=O)NCCCN1CCN(c3cc(C)ccc3C)CC1)C(=O)CO2	0	0
CC(C)CCNS(=O)(=O)c1ccc(-c2ccc(S(=O)(=O)NCCC(C)C)cc2)cc1	0	10µM
O=C(CNC(=O)C1CCCCC1)Nc1ccc(Cl)cc1	0	0
Cc1cccc(NS(=O)(=O)c2ccc3c(c2)Cc2cc(S(=O)(=O)Nc4cccc(C)c4C)ccc2-3)c1C	0	4µM
COc1ccc(-n2c(=O)c3c4c(sc3n(CC(=O)C(C)(C)C)c2=O)CCCC4)c(OC)c1	0	0
O=C(CSc1ncc2c(n1)-c1cc(Cl)ccc1N(Cc1ccccc1)S2(=O)=O)Nc1ccc(F)cc1F	0	0
CN(C)c1nc(SCC#N)nc(N2CCOCC2)n1	0	0
Cc1cc(C)cc(OCC(=O)Nc2cccc(-c3nc4ccccc4[nH]3)c2)c1	0	0
CC(=O)c1ccc(NC(=O)C(C)OC(=O)c2ccc(NS(=O)(=O)c3ccc(F)c(F)c3)cc2)cc1 (stereo not drawn)	0	16µM
CCOc1ccc(S(=O)(=O)c2c(C(=O)c3ccccc3)cnc3cc4c(cc23)OCCO4)cc1	0	31.6µM
CC(=O)c1ccc(N2CCN(C(=O)C3CCN(S(=O)(=O)c4c(C)noc4/C=C/c4ccccc4F)CC3)CC2)cc1	0	0
CCc1ccc(CSc2nc(-c3ccccc3OC)nc3c2Cc2c(CO)cnc(C)c2O3)cc1	0	?
COc1ccc(NC(=O)CSc2nc3ccccc3c3nc4ccccc4n23)cc1	0	0
CCc1nnc(NC(=O)c2ccc(-c3ccc(Cl)cc3)o2)s1	0	16µM
O=C(CN1CCOCC1)N/N=C/c1cc2ccccc2nc1Cl	0	0
COc1ccccc1N1CCN(Cc2ccc(O)c3ncccc23)CC1	0	0
Fc1ccc(Nc2nc(N3CCOCC3)c3ccccc3n2)cc1	?	16µM
CCOc1ccc(C2N3CC4(C(C)C)CN2CC(C(C)C)(C3)C4=O)cc1OC (stereo not drawn)	0	0
COc1ccc(-c2cc(-c3cccs3)c(C#N)c(SCC(=O)NCc3ccccc3OC)n2)cc1	0	?
CCOC(=O)c1c(NC(=O)/C=C/c2ccccc2)sc2c1CCCC2	0	0
O=C1c2ccccc2C(Nc2ccc3c(c2)OCO3)N1Cc1ccc2c(c1)OCO2 (stereo not drawn)	0	25.1µM
COc1cc(OC)c(NC(=O)Cn2cnc3nc4c(cc3c2=O)CCCC4)cc1Cl	0	0
COc1ccc(NCc2cc3cc4c(cc3n(CC(=O)Nc3ccc(C)cc3C)c2=O)OCO4)cc1	0	?
SMILES	Cruzain Triton	Cruzain inh noDet
COC(=O)c1c(C)oc2ccc(N(C(=O)c3ccncc3)S(=O)(=O)c3cc(C)c(C)cc3C)cc12	0	0
CC(=O)NCC(=O)OCC(=O)c1ccc(C)cc1	0	0
Clc1ccc2nc(-c3ccccc3)[nH]c2c1	0	0
O=[As](O)(O)c1ccc(Cc2ccc([As](=O)(O)O)cc2)cc1	0	?
CC(C)(C)OC(=O)N1CCC(c2c(C(=O)N3CCN(c4ccccn4)CC3)cnn2-c2ccccc2Cl)CC1	0	?
O=C1OCCN1C(=O)[C@H]1[C@H](c2ccccc2)C(c2cccc(Cl)c2)=NN1c1ccc(Br)cc1	0	12.6µM
CCc1ccc(Cn2nnc(C(=O)Nc3ccc(OC)cc3OC)c2N)cc1	0	25µM
CC(C)(C)C(=O)NCCCc1nc2ccccc2n1CCCOc1ccc(Cl)cc1	0	?
CN(C)c1ccc(Nc2nc3ccccc3n3nnnc23)cc1	0	16µM
Cn1c(=O)c(C(=O)c2ccccc2)nc2ccccc21	0	0
COc1ccc(-c2nc3cc(NC(=O)COc4ccc(F)cc4)ccc3o2)cc1	0	0
COc1ccc2c3c([nH]c2c1)[C@H]1C[C@@H]2[C@@H](C[C@@H](O)[C@H](OC)[C@H]2C(=O)O)CN1CC3	0	0
CC(SC1=NCCS1)C(=O)Nc1nnc(-c2ccc(Cl)cc2)s1 (stereo not drawn)	0	0
N#Cc1cc2ccccc2nc1SCC(=O)Nc1ccc(S(=O)(=O)N2CCCC2)cc1	0	?
COc1ccc(C(C[N+](=O)[O-])c2c(-c3ccccc3)cc3ccccn23)c(OC)c1 (stereo not drawn)	0	?
Cc1ccc(C(C)C)c(OCC(=O)Nc2c(C(=O)c3ccc(F)cc3)oc3ccccc23)c1	0	0

Source: PubChem
